About 79,000 compounds went through this panel and 15% of them were active in at least one assay; those are over-represented in the sample as a whole. Unmarked numbers belong to inactive results. Active and inactive are the calls of the source. Cut-off read from the data, not from the text of the source: active = growth inhibition above about 70%; inactive = the rest.
Columns and labels:
[1] = NCI Yeast Anticancer Drug Screen. Data for the rad50 strain (AID 155);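 note: 0% = growth of vehicle-only cultures of the same strain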; settings: S. cerevisiae rad50 strain growth inhibition; at 50.0 µM; stronger effect = higher value
Procedure, shortened: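 Genetically altered yeast (DNA repair pathway); compound treatment; growth inhibition vs vehicle ctrl.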

[2] = NCI Yeast Anticancer Drug Screen. Data for the mec2-1 strain (AID 157); settings: S. cerevisiae mec2-1 strain, at 50.0 µM, stronger effect = higher value
Procedure, shortened: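 Using mec2-1 yeast: add compound, measure growth, express inhibition versus vehicle-treated cultures.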

[3] = NCI Yeast Anticancer Drug Screen. Data for the sgs1 mgt1 strain (AID 161);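 note: 0% = growth of cultures given vehicle only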; settings: S. cerevisiae sgs1 mgt1 strain, at 50.0 µM, stronger effect = higher value
Procedure, shortened: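 Compounds are added to genetically altered yeast, and growth is compared with cultures given vehicle alone to give percent inhibition.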

[4] = NCI Yeast Anticancer Drug Screen. Data for the cln2 rad14 strain (AID 165);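 note: 0% = growth equal to vehicle treated cultures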; settings: S. cerevisiae cln2 rad14 strain, at 50.0 µM, stronger effect = higher value
Procedure, shortened: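 Yeast strain cln2 rad14, bearing defects in cell cycle control and DNA repair, serves as the test system; values reflect growth inhibition compared with vehicle.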

[5] = NCI Yeast Anticancer Drug Screen. Data for the bub3 strain (AID 167); settings: S. cerevisiae bub3 mutant strain, at 50.0 µM, stronger effect = higher value
Procedure, shortened: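 Yeast carrying a defined mutation is treated with each compound, and growth is compared with that of vehicle-exposed cells to give inhibition.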

[6] = NCI Yeast Anticancer Drug Screen. Data for the mlh1 rad18 strain (AID 175); settings: S. cerevisiae mlh1 rad18 strain growth inhibition; at 50.0 µM; stronger effect = higher value
Procedure, shortened: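 Steps: expose repair-defective yeast to compound; measure growth; express inhibition against vehicle-treated controls.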

Structure (SMILES)	growth inhibition [1]	growth inhibition [2]	growth inhibition [3]	growth inhibition [4] [%]	growth inhibition [5]	growth inhibition [6]
N#Cc1c(-c2ccccc2)c(C#N)c(=S)n(C2OCC(O)C(O)C2O)c1N (stereo unspecified)	-23.6%	-2.2%	-10%	-38.5	3.05%	-15.1%
CC(=O)N(C(C)=O)N1C(=O)C2C3C=CC(C4CC34)C2C1=O (stereo unspecified)	30.2%	17%	15.8%	19.6	2.95%	23.4%
CC(C)(C)C1CCC2c3c([nH]c4ccccc34)C3C(=O)N(c4ccc(C#N)cc4)C(=O)C3C2C1 (stereo unspecified)	53.3%	50.2%	54.9%	16.9	38.6%	38.8%
COc1cc2ccncc2cc1O	-7.25%	-18.4%	-26.3%	-4.25	9.45%	-16.1%
Cc1cccc([N+](=O)[O-])c1C	13.7%	-10.4%	7.3%	23.4	10.8%	-15.6%
CC(O)C(O)C(=O)NN (stereo unspecified)	-1%	0.3%	11.4%	4	-2.9%	-6.95%
CCOC(=O)c1c(C(C)=O)cnc2c(C#N)cnn12	-1.15%	-1.55%	-4.95%	41	0.6%	-10.9%
N#CC1CCCCCCCCCCC(=O)N(CCCl)C1=O (stereo unspecified)	-4.25%	-0.45%	13.2%	6.2	-12.9%	-7.05%
Cc1ccc(S(=O)(=O)CC(=O)CC(=O)C(=O)Nc2ccc(C)cc2C)cc1	2.15%	-9.2%	-21.1%	2	-8.55%	12.8%
C/C=C/[C@@]1(OC(=O)c2ccccc2)C[C@@H]2CCCC[C@@H]21	35.4%	11.1%	37.4%	23.3	12.9%	31.6%
COC(=O)c1ccc(NCc2cc(O)ccc2O)cc1O	88.5% (active)	90.5% (active)	83.7% (active)	67.7	84.8% (active)	91.5% (active)
Cc1cccc(C)c1NC(=S)N1CCC(CCCC2CCN(C(=S)Nc3c(C)cccc3C)CC2)CC1	-12.8%	-18.6%	-1.65%	15.7	4.8%	12.2%
CN=C1Nc2ccc(Cl)cc2C(c2ccccc2)=NN1C	10%	-19.4%	2.9%	11.3	6.85%	-12.6%
CCCCOC(=O)NC	44.6%	-6.7%	12.8%	-15.9	7.85%	22.2%
O=C(NN1C(=O)CSC1c1ccccc1F)c1ccncc1 (stereo unspecified)	11.2%	6.25%	21.6%	7.7	11.9%	19.5%
O=Cc1ccccc1COC(=O)c1cc(C(=O)OCc2ccccc2C=O)c(C(=O)OCc2ccccc2C=O)cc1C(=O)OCc1ccccc1C=O	13.9%	7.15%	-14.2%	-2.8	-4.9%	5.25%
Cn1c(=O)c(-c2ccccc2)c(O)c2ccccc21	14.8%	12.4%	-2.4%	27.4	-8.1%	-20.4%
CC1(c2cccc(N)c2)OCCO1	7.4%	-7.2%	7.35%	-7.9	12.7%	11.9%
CCCCCCCCCCCCCC(=O)OCCN(C)C	4.1%	-2.6%	7.7%	-32.6	-14.4%	-12.4%
CCC(=O)N(O)C(C)(C)C	10.8%	0.65%	14.7%	7.55	7.2%	22.1%
C=C1C(=O)OC2/C=C(\C)C(O)C/C=C(/C)C(OC(=O)/C(C)=C\C)C(O)C12 (stereo unspecified)	13.9%	-17.8%	7.2%	5.6	-12.8%	11.8%

Structure (SMILES)	growth inhibition [1]	growth inhibition [2]	growth inhibition [3]	growth inhibition [4] [%]	growth inhibition [5]	growth inhibition [6]
CCNS(=O)(=O)c1ccccc1	-8.55%	-29.2%	-2.7%	5.9	-1.95%	14.7%
COC(=O)C(C(=O)C(N)=O)c1csc(-n2nc(-c3ccccc3)cc2-c2ccccc2)n1 (stereo unspecified)	-1.5%	-13.4%	-13.8%	10.2	30.2%	-7.2%
Nc1ccccc1/C=C/c1ccnc2ccccc12	3.7%	2.55%	23.6%	10.2	-18.1%	47.8%
CC(=O)Nc1ccc(NC(=O)C2CC3C=CC2C3)cc1 (stereo unspecified)	7.55%	-11%	-33%	3.1	-10.7%	23.2%
CC(C)c1cccc(C(C)C)c1NC(=O)C(=O)C1SC(=S)NC1=O (stereo unspecified)	-23.6%	-13.1%	-18.9%	8.75	-11.3%	-29.6%
C=CC(=O)OCCC#N	9%	18.8%	1.3%	2.8	15.1%	5.45%
O=C(Nc1ccc(Br)cc1C(F)(F)F)C(F)(F)F	6%	-5.7%	-2.15%	-28.9	1.9%	-16.2%
CC(C)C1CCC2(CC1)CCN(CCCN(C)C)CC2	-4.65%	25.3%	9.15%	-23.6	7.25%	-7.65%
O=C(OCC1OC(n2cnc3c(Cl)ncnc32)C(OC(=O)c2ccccc2)C1OC(=O)c1ccccc1)c1ccccc1 (stereo unspecified)	-16.6%	-21.2%	-13.2%	5.6	-12.8%	-13.3%
Cc1cc(OC(=O)c2ccc(N)cc2)ccc1C1=NCC(C)S1 (stereo unspecified)	39%	20%	38%	-3.05	8.3%	0.1%
COc1ccc2[nH]c(C)cc2c1CN	-0.65%	-14.3%	15.1%	-24.9	-20.2%	26.4%
COc1ccc(-c2onc(-c3ccc([N+](=O)[O-])cc3)c2C2=NCCCN2)cc1	0.45%	-6.65%	-10.3%	12.7	-1.95%	-20.3%
N#Cc1cc2ccccc2c2ccccc12	8.6%	-4.15%	5.85%	12.3	-11.2%	18.4%
S=c1nc[nH]c2c1ncn2C1CCCC1	-2.25%	-4.75%	-4.55%	-14.9	-0.3%	-3.1%
c1ccc2c(-c3cnc(-c4ccc(-c5ncc(-c6cccc7ccccc67)o5)cc4)o3)cccc2c1	-14.9%	-2.45%	0.5%	-52.6	-1.1%	-16.4%
O=C(NC(=S)Nc1cccc2ccccc12)c1ccccc1F	30.9%	15.1%	37.1%	5.3	44%	28.4%
N#CCCOCCSCCC#N	3%	5.15%	-5.95%	-5.45	1%	-1.8%
N#Cc1cn(C2OC(CO)C3OC32)c2ncnc(NC(=O)c3ccccc3)c12 (stereo unspecified)	28.9%	9.1%	14.7%	10.3	-4%	15.5%
CC1CC(=O)CC[C@@H]1OCc1ccccc1 (stereo partly specified)	5.95%	-17.4%	-5.05%	19.9	-8.95%	16.7%
CCCc1cc(C(=O)OC/C(C)=N/O)c2ccccc2n1	-8.15%	0.7%	11.3%	-7.75	24.6%	9.4%
